According to the supplement of paper PMC7156485:
± gives the standard deviation of the averaged measurements.

Assays:
Details in all cases: concentration: 10 µM; 24 h
HCC1569 [1] = assay: cell number relative to DMSO (% of DMSO); higher = more cells (less growth inhibition / toxicity)
Outline: (§1)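 H1.0 nuclear intensity or cell number is stated as percent of the plate control, based on the median of replicates, and HCC1569 values were smoothed for positional effects. These came from HCC1569 and TDF cells treated with compounds at 10 µM for 24 h at 37 °C in triplicate, then fixed in 3.7% formaldehyde and stained with a rabbit anti-H1.0 antibody, an AlexaFluor 647 secondary and DAPI.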

TDF [2] = assay: as above
Outline: as §1

TDF [3] = assay: H1.0 immunofluorescence intensity relative to DMSO (% of DMSO); higher = stronger H1.0 induction, active = 120 or more
Outline: as §1

HCC1569 [4] = assay: H1.0 immunofluorescence intensity relative to DMSO (% of DMSO); higher = stronger H1.0 induction, active = 140 or more
Outline: as §1
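Wherever H1.0 immunofluorescence intensity relative to DMSO is given: TDF is a line of transformed human dermal fibroblasts of mesenchymal origin.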
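Wherever cell number relative to DMSO is given: TDF denotes transformed human dermal fibroblasts of mesenchymal origin.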

Compound	cell number (HCC1569 [1])	cell number (TDF [2])	H1.0 immunofluorescence intensity (TDF [3])	H1.0 immunofluorescence intensity (HCC1569 [4])
Cl.Cl.OCCN1CCN(CCCN2c3ccccc3C=Cc3ccccc32)CC1	102	98.8	99.1 (inactive)	106 (inactive)
CCCCCCCCCCCCCC=CC(O)C(CO)NCCCCCCCC (stereo not drawn) [C8 Ceramine]	105	97	95.1 (inactive)	121 (inactive)
O=C(O)Cc1ccc(O)c(O)c1 [3,4-Dihydroxyphenylacetic acid]	104	102	95.9 (inactive)	96.6 (inactive)
O=C(O)C1=CC(=C(c2ccc(O)c(C(=O)O)c2)c2ccc(O)c(C(=O)O)c2)C=CC1=O [Aurintricarboxylic acid]	102	113	89.4 (inactive)	85.8 (inactive)
Cc1ncc([N+](=O)[O-])n1CCO [Metronidazole]	102	104	99.3 (inactive)	99.3 (inactive)
C[C@H](O)[C@H](O)[C@H]1CNc2[nH]c(N)nc(=O)c2N1.Cl.Cl	103	97.2	92.5 (inactive)	97 (inactive)
CC(C)=CCCC(C)(O)C1CCC2(C)C1CCC1C3(C)CCC(=O)C(C)(C)C3CCC12C (stereo not drawn) [Dipterocarpol]	95.8	102	97.8 (inactive)	82.7 (inactive)
CC(C)NCC(O)c1ccc(O)c(O)c1.Cl (single isomer, unassigned; (-)) [(-)-Isoproterenol hydrochloride]	104	107	89.5 (inactive)	93.8 (inactive)
CC1CNc2c(cccc2S(=O)(=O)N[C@@H](CCCN=C(N)N)C(=O)N2CC[C@@H](C)C[C@@H]2C(=O)O)C1.O (stereo partly drawn)	102	104	89.5 (inactive)	105 (inactive)
O=C(O)CCc1nc(-c2ccccc2)c(-c2ccccc2)o1 [Oxaprozin]	104	101	96.9 (inactive)	97.7 (inactive)
COc1cc2oc(=O)ccc2cc1O [Isoscopoletine]	105	92.4	102 (inactive)	89.1 (inactive)
COc1c(C)c2c(c(O)c1CC=C(C)CCC(=O)O)C(=O)OC2 [Mycophenolic Acid]	78.3 ± 3.8	63.3 ± 4.9	104 (inactive)	116 (inactive)
Cl.Cl.NCCc1cnc[nH]1 [Histamine dihydrochloride]	99.6	105	92.1 (inactive)	86.6 (inactive)
O=c1cc(-c2cccc3c2Sc2ccccc2S3)oc(N2CCOCC2)c1	83.2	97.9	94.5 (inactive)	145 (active)
CN(Cc1cnc2nc(N)nc(N)c2n1)c1ccc(C(=O)NC(CCC(=O)O)C(=O)O)cc1 (single isomer, unassigned; (-)) [(-)Amethopterin]	96.4	96.2	106 (inactive)	110 (inactive)
O=C(C=Cc1ccc(O)cc1)c1ccc(O)cc1O [Isoliquiritigenin]	96.3	99.6	89.2 (inactive)	100 (inactive)
NNC(=O)c1ccncc1 [Isoniazid]	105	104	89.6 (inactive)	110 (inactive)
CN1CCc2cccc3c2C1Cc1ccc(O)c(O)c1-3.Cl (stereo not drawn) [Apomorphine hydrochloride hemihydrate]	89.9	87.9	94.8 (inactive)	99.6 (inactive)
O=C(c1ccccc1)c1ccc(N2CCOCC2)cc1O [DNA-PK Inhibitor V]	94.7	95.7	91.7 (inactive)	109 (inactive)
O=C1NC(=O)C(c2cn(CCCn3ccnc3)c3ccccc23)=C1Nc1ccccc1 [PKCb Inhibitor]	100	113	87.7 (inactive)	104 (inactive)
CC(CC(c1ccccc1)c1ccccc1)NC(C)(C)C.Cl (stereo not drawn) [N-(tert-butyl)-4,4-diphenyl-2-butanamine hydrochloride]	97.9	97.5	99.1 (inactive)	101 (inactive)
CS(=O)(=O)O.Cn1cc(C(F)(F)F)nc1-c1ccc(OCC(O)CNCCOc2ccc(O)c(C(N)=O)c2)cc1 (stereo not drawn)	97.2	92.5	94.5 (inactive)	96.4 (inactive)
OC(Cn1cncn1)(Cn1cncn1)c1ccc(F)cc1F [Fluconazole]	102	100	93.8 (inactive)	106 (inactive)
COc1cc2nccc(Oc3ccc(NC(=O)Nc4cc(C)on4)c(Cl)c3)c2cc1OC.O [VEGFR Tyrosine Kinase Inhibitor IV]	82.4	90.7	94 (inactive)	121 (inactive)

Compound	cell number (HCC1569 [1])	cell number (TDF [2])	H1.0 immunofluorescence intensity (TDF [3])	H1.0 immunofluorescence intensity (HCC1569 [4])
CC(=Cc1ccc(C(=O)O)cc1)c1ccc2c(c1)C(C)(C)CCC2(C)C	100.2 ± 0.57	106 ± 2.4	89.4 (inactive)	111 (inactive)
CN(C)[C@@H](CCOc1cccc2ccccc12)c1ccccc1.Cl	90.3	92.4	104 (inactive)	142 (active)
CC(=O)N1CCN(C(=O)/C=C/c2ccc(Sc3ccccc3C(C)C)c([N+](=O)[O-])c2)CC1	82.5	86.4	103 (inactive)	123 (inactive)
O=C(O)C=Cc1ccc(O)c(O)c1 [Caffeic Acid]	99.9	115	87.2 (inactive)	84.5 (inactive)
CCCCCC(CC(=O)NO)C(=O)NC(C(=O)N1CCCC1CO)C(C)C (stereo not drawn) [Actinonin]	101	89	108 (inactive)	111 (inactive)
COc1cc(C(=O)OCCCN2CCCN(CCCOC(=O)c3cc(OC)c(OC)c(OC)c3)CC2)cc(OC)c1OC [Dilazep]	107	93.1	103 (inactive)	91.6 (inactive)
CC(C)(C)c1ccc(S(=O)(=O)Nc2ccc(-n3ccnc3)cc2)cc1 [Stem-Cell Factor/c-Kit Inhibitor, ISCK03]	100	102	103 (inactive)	99.6 (inactive)
c1ccc2c(CC3=NCCN3)cccc2c1 [Naphazoline]	99.4	102	98 (inactive)	113 (inactive)
CCCCCCCCCCCCCCCC(=O)OC(CC(=O)O)C[N+](C)(C)C.[Cl-] (racemic) [Palmitoyl-DL-Carnitine chloride]	94.9	101	104 (inactive)	110 (inactive)
COc1cc2c3cc1Oc1cc(ccc1O)CC1c4c(cc(OC)c(O)c4Oc4ccc(cc4)CC3N(C)CC2)CC[N+]1(C)C.Cl.[Cl-] (single isomer, unassigned; (+)) [(+)-Tubocuraraine chloride]	108	109	93.2 (inactive)	99.2 (inactive)
CC(C)NCC(O)COc1ccc(CC(N)=O)cc1 (stereo not drawn) [Atenolol]	99.9	102	94.7 (inactive)	113 (inactive)
Clc1cccc(CNC2=Nc3ccccc3NC23CCNCC3)c1	99	89.6	106 (inactive)	124 (inactive)
CC(C)OC(=O)C(C)(C)Oc1ccc(C(=O)c2ccc(Cl)cc2)cc1 [Fenofibrate]	99.6 ± 2.2	106.6 ± 0.69	95 (inactive)	109 (inactive)
CSc1nc(N)c2ncn(C3OC(COP(=O)([O-])OP(=O)([O-])[O-])C(O)C3O)c2n1.[Na+].[Na+].[Na+] (stereo not drawn) [2-Methylthioadenosine diphosphate trisodium]	99.9	92.9	99.2 (inactive)	89.7 (inactive)
O=C(C=CC=Cc1ccc2c(c1)OCO2)N1CCCCC1 [Piperine]	100	97	96.8 (inactive)	104 (inactive)
NC1CONC1=O [L-Cycloserine]	102 ± 2.4	102 ± 2.1	94.5 (inactive)	84.8 (inactive)
CC1C(=O)OC2CC34C5CC(C(C)(C)C)C36C(OC(=O)C6O)OC4(C(=O)O5)C21O (stereo not drawn) [Ginkgolide A]	99.6 ± 1.2	99 ± 3	92.3 (inactive)	95.8 (inactive)
Nc1nc(=O)c2ncc(=O)[nH]c2[nH]1 [Isoxanthopterin]	104	108	92.2 (inactive)	94.9 (inactive)
Cl.Cl.O=C(O)COCCN1CCN(C(c2ccccc2)c2ccc(Cl)cc2)CC1 (stereo not drawn) [Cetirizine 2HCl]	98.9	102	94.3 (inactive)	104 (inactive)
N=S(=O)([O-])Cc1noc2ccccc12.[Na+] [Zonisamide sodium]	104	117	92.2 (inactive)	98.6 (inactive)
N#Cc1c(-c2ccccc2)no[n+]1[O-] [4-Phenyl-3-furoxancarbonitrile]	64.2	93.3	93.2 (inactive)	122 (inactive)
c1ccc(-c2cnc(Nc3ccc(OCCN4CCCC4)cc3)s2)cc1 [Flt-3 Inhibitor III]	80.3	74.2	97.1 (inactive)	150 (active)
CCC1(O)CC2CN(CCc3c([nH]c4ccccc34)C(C(=O)OC)(c3cc4c(cc3OC)N(C=O)C3C(O)(C(=O)OC)C(OC(C)=O)C5(CC)C=CCN6CCC43C65)C2)C1.O=S(=O)(O)O (stereo not drawn) [Vincristine sulfate]	57.3 ± 1	9.46 ± 1.6	167 (active)	151 (active)
